Assay [1] can be described thus: NCI Yeast Anticancer Drug Screen. Data for the rad50 strain (AID 155).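 Note: 0% = growth of vehicle-only cultures of the same strain.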 Particulars: S. cerevisiae rad50 strain growth inhibition; at 50.0 µM; stronger effect = higher value. In a few lines:
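Growth of the mutant yeast was measured after compound exposure and referenced to vehicle-treated cultures.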

Assay [2] in a line: NCI Yeast Anticancer Drug Screen. Data for the mec2-1 strain (AID 157). To be noted: S. cerevisiae mec2-1 strain, at 50.0 µM, stronger effect = higher value. In a few lines:
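Mutant yeast (mec2-1) grown with compound; growth inhibition relative to vehicle control reported.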

Assay [3] is described as follows: NCI Yeast Anticancer Drug Screen. Data for the sgs1 mgt1 strain (AID 161).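 Note: 0% = growth of cultures given vehicle only.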 Particulars: S. cerevisiae sgs1 mgt1 strain, at 50.0 µM, stronger effect = higher value. In a few lines: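 Growth of a repair-deficient yeast mutant was monitored after compound treatment and expressed as inhibition relative to vehicle-treated cultures.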
Assay [4] in a line: NCI Yeast Anticancer Drug Screen. Data for the cln2 rad14 strain (AID 165).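 Note: 0% = growth equal to vehicle treated cultures.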 Particulars: S. cerevisiae cln2 rad14 strain, at 50.0 µM, stronger effect = higher value. In short, it runs like this:
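Readout is yeast growth inhibition versus vehicle-treated controls, using a strain with cln2 and rad14 alterations exposed to compound.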

The nature of assay [5]: NCI Yeast Anticancer Drug Screen. Data for the bub3 strain (AID 167). Particulars: S. cerevisiae bub3 mutant strain, at 50.0 µM, stronger effect = higher value. In a few lines:
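Whole-cell yeast assay. The mutant strain was incubated with compounds, and growth inhibition was determined by comparison with vehicle-treated cells.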

The nature of assay [6]: NCI Yeast Anticancer Drug Screen. Data for the mlh1 rad18 strain (AID 175). To be noted: S. cerevisiae mlh1 rad18 strain growth inhibition; at 50.0 µM; stronger effect = higher value. In a few lines:
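Genetically defined yeast (DNA repair-deficient) exposed to compounds; growth inhibition determined relative to vehicle.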

Compounds without any hit were thinned out: in the full panel of roughly 79,000, 15% have a hit. Values without a mark were called inactive. Active and inactive are the calls of the source. Cut-off read from the data, not from the text of the source: active = growth inhibition above about 70%; inactive = the rest.

As to `CO[C@@]12C[C@@H](C)[C@]34O[C@H]3C[C@]3(C)O[C@]43CC1=C(C)C(=O)O2`, the growth inhibition in assay [1] is 10.2%; in assay [2], 1.2%; in assay [3], 23.6%; in assay [4], 7.5%; in assay [5], 28.4%; in assay [6], -64%.
Turning to `OC1CCC(O)[C@H]2[C@@H]1[C@@H]1S[C@H]2c2ccccc21` (some centres not stated), the growth inhibition in assay [1] was -2.55%; in assay [2], -14.8%; in assay [3], -22.4%; in assay [4], 1.7%; in assay [5], -10.3%; in assay [6] it was -1.85%.
For `O=C1c2ccccc2CCC12OC2c1ccccn1` (configuration not stated), the growth inhibition is 67.8% in assay [1]; 78.5% (active) in assay [2]; 55% in assay [3]; -6% in assay [4]; 89.9% (active) in assay [5]; 84.2% (active) in assay [6].
Regarding `N#CC(C#N)=NO` (tested in a mixture with another compound), the growth inhibition in assay [1] was 11.8%; in assay [2], 6.6%; in assay [3], -7.7%; in assay [4], -0.75%; in assay [5] it was 5.3%; in assay [6], 5.75%.
As to `CCN(CC)CCCn1c(-c2ccccc2)ccc1-c1ccccc1`, the growth inhibition in assay [1] is 10.1%; in assay [2] it was -6%; in assay [3], 8.1%; in assay [4] it was -16.4%; in assay [5], 21.4%; in assay [6], 18.4%.
On to `C#CCn1cnc2c1c(=O)n(C)c(=O)n2C`, for which the growth inhibition in assay [1] is 10.2%; in assay [2], -12.7%; in assay [3], -7.35%; in assay [4] it was -0.8%; in assay [5], -11.7%; in assay [6] it was -10.7%.
For the compound `Cc1ccc(S(=O)(=O)C(CCC(=O)c2ccccc2)(CCC(=O)c2ccccc2)[N+](=O)[O-])cc1`, the growth inhibition in assay [1] was -9.05%; in assay [2], -9.45%; in assay [3], -10%; in assay [4], -26%; in assay [5], -1.5%; in assay [6], 0%.
As to `CC(=O)N1C(=O)C2(Nc3cccnc3N2)c2ccccc21` (configuration not stated), the growth inhibition in assay [1] is -4.85%; in assay [2], 16.4%; in assay [3], -1.8%; in assay [4], -1.35%; in assay [5], -0.95%; in assay [6], -16.1%.
`CC1C(c2ccccc2)=CCON1c1ccccc1` (configuration not stated): the growth inhibition is -2.9% in assay [1]; -16.6% in assay [2]; -24.4% in assay [3]; 13.4% in assay [4]; -3.75% in assay [5]; -28.1% in assay [6].
Take `CCOc1ccccc1NC(=O)C(=O)C(c1ccccc1)S(=O)(=O)Cc1ccccc1` (configuration not stated): the growth inhibition in assay [1] was -1%; in assay [2], -12.5%; in assay [3], -10.1%; in assay [4], 5.45%; in assay [5], -7.35%; in assay [6], -1.5%.
In the case of `NCCNCCCCCCCCCCCCOS(=O)(=O)O`, the growth inhibition in assay [1] is -32.8%; in assay [2] it was -23.6%; in assay [3] it was -6.35%; in assay [4], -15.3%; in assay [5], -25%; in assay [6] it was -11.4%.
On to `O=C1C2=C(c3ccccc31)C(c1ccccc1Cl)N1C(=O)CSC1=N2` (configuration not stated), for which the growth inhibition is 67.9% in assay [1]; 50.2% in assay [2]; 53.5% in assay [3]; 48.6% in assay [4]; 53.8% in assay [5]; 60% in assay [6].
Regarding `Nc1nnc(CCCCCCCc2nnc(N)o2)o1`, the growth inhibition is -6.25% in assay [1]; 12.6% in assay [2]; 3.45% in assay [3]; 7.5% in assay [4]; 6.85% in assay [5]; 13.2% in assay [6].
Consider `Cn1c(=O)c2[nH]c(=O)n(C)c2n(C)c1=O`, for which the growth inhibition in assay [1] is -5.35%; in assay [2] it was 2.25%; in assay [3], 12.6%; in assay [4] it was -9.55%; in assay [5], 16.5%; in assay [6], 16.1%.
As to `c1ccc2nn(C3CCCCO3)nc2c1` (configuration not stated), the growth inhibition in assay [1] was -8.05%; in assay [2], -9.85%; in assay [3], -25.9%; in assay [4], -18.1%; in assay [5], 5.65%; in assay [6] it was -54.6%.
For `NC(=O)NC(=O)Cc1ccc(N)cc1`, the growth inhibition in assay [1] was 4.6%; in assay [2], -9.1%; in assay [3], 1.9%; in assay [4], 1.1%; in assay [5], 4%; in assay [6] it was -4.9%.
Regarding `COc1ccc(CNc2cnc3cc(N)ccc3n2)cc1OC`, the growth inhibition in assay [1] is -12.3%; in assay [2], -34.5%; in assay [3], -37.5%; in assay [4], 3.15%; in assay [5], -19.3%; in assay [6], -16.4%.
`CC(=O)Oc1ccc(C2CC(=O)N(CCN(C)C)C2=O)cc1` (configuration not stated): the growth inhibition in assay [1] was 0.2%; in assay [2] it was 30.2%; in assay [3] it was -0.5%; in assay [4], -6.35%; in assay [5], 14.2%; in assay [6], -2.1%.
Turning to `CNc1nc(N)nc(N)c1N1CCN(c2ccc(C(=O)O)cc2)CC1`, the growth inhibition was 13.3% in assay [1]; -0.8% in assay [2]; 19.8% in assay [3]; 9.95% in assay [4]; 17.2% in assay [5]; 16.6% in assay [6].
Regarding `CC(=O)Nc1ccc2c(c1)Cc1c(F)cc(F)cc1-2`, the growth inhibition is 35.9% in assay [1]; -9% in assay [2]; 19.6% in assay [3]; 16.1% in assay [4]; 21.9% in assay [5]; 39.8% in assay [6].
`Nc1ccc([N+](=O)[O-])c2ccccc12`: the growth inhibition in assay [1] was 17.1%; in assay [2], -8.75%; in assay [3] it was 12.7%; in assay [4], 10.8%; in assay [5] it was 24.6%; in assay [6], 12.7%.
For `CCCC1(C)OCC(C)(C)CO1`, the growth inhibition in assay [1] was -1.05%; in assay [2], 2.45%; in assay [3], -13.3%; in assay [4] it was -28.8%; in assay [5], 3.85%; in assay [6] it was 1.9%.
For the compound `Cc1cc(S(=O)(=O)Nc2cc(N)[nH]n2)c(SCc2nc(N)nc(N(C)C)n2)cc1Cl`, the growth inhibition was 11.2% in assay [1]; 8.7% in assay [2]; -0.1% in assay [3]; 2.7% in assay [4]; 6.6% in assay [5]; 8.05% in assay [6].
On to `CC(=O)OCCC(C)Nc1ccnc2cc(Cl)ccc12` (configuration not stated), for which the growth inhibition in assay [1] was -11.7%; in assay [2] it was -7.45%; in assay [3], 6.35%; in assay [4] it was 13.2%; in assay [5] it was -3.75%; in assay [6], 12.2%.
With `O=C1OC(=O)c2ccc(SCC(O)CCl)c3cccc1c23` (configuration not stated), the growth inhibition in assay [1] is 99.4% (active); in assay [2] it was 99.5% (active); in assay [3], 98.7% (active); in assay [4], 95.8% (active); in assay [5], 98.9% (active); in assay [6] it was 99.2% (active).
On to `Cc1nc[nH]c1[N+](=O)[O-]`, for which the growth inhibition in assay [1] is -6.6%; in assay [2], -11%; in assay [3], -10%; in assay [4], 2.2%; in assay [5], -0.85%; in assay [6], -12.7%.
For `O=C(c1ccc(Cl)c(Cl)c1)C(CS(=O)(=O)O)CS(=O)(=O)O` (tested in a mixture with another compound), the growth inhibition in assay [1] was -1.55%; in assay [2], 0.4%; in assay [3] it was -0.8%; in assay [4], -4.45%; in assay [5] it was -4.8%; in assay [6], 12.3%.
As to `O=C(NCCCCNCCCNC(=O)OCc1ccccc1)OCc1ccccc1`, the growth inhibition in assay [1] was 14.7%; in assay [2], -4.2%; in assay [3] it was -2.65%; in assay [4], -8.55%; in assay [5], -20.4%; in assay [6] it was -59.8%.
On to `CN(C)c1ccc(/C=N/N(Cc2ccccc2)c2ccccc2)cc1`, for which the growth inhibition is -14.4% in assay [1]; -29.1% in assay [2]; 3.2% in assay [3]; -11.6% in assay [4]; 11.3% in assay [5]; 10.2% in assay [6].
As to `CCCCCc1c(Cl)nc(Cl)nc1Cl`, the growth inhibition in assay [1] is -14.2%; in assay [2], 11.2%; in assay [3], 12.3%; in assay [4], -38.8%; in assay [5], 26.9%; in assay [6], -18.1%.
On to `Cc1ccc(Oc2ccc(C(=O)c3cccc(C(=O)c4ccc(Oc5ccc(C)cc5)cc4)n3)cc2)cc1`, for which the growth inhibition in assay [1] was -18.6%; in assay [2], 2.05%; in assay [3] it was -38.2%; in assay [4], -28.2%; in assay [5] it was -15.3%; in assay [6], -24.9%.
For the compound `CCc1cc2c(Nc3ccccc3)c3c(nc2s1)CCCC3`, the growth inhibition in assay [1] is -15.3%; in assay [2], -25.8%; in assay [3], -8.75%; in assay [4], 11.5%; in assay [5], 16.4%; in assay [6], -33.5%.
With `O=c1cc(-c2ccc3ccccc3n2)oc2ccccc12`, the growth inhibition in assay [1] was -16.4%; in assay [2], 2.5%; in assay [3] it was 3.7%; in assay [4] it was 28.3%; in assay [5], -1.95%; in assay [6], -4.2%.
For `CC1(C)COC(c2ccc3ccccc3c2)OC1`, the growth inhibition in assay [1] is 26%; in assay [2], 10.7%; in assay [3], -6.2%; in assay [4], -21.9%; in assay [5] it was 35.4%; in assay [6] it was -5.8%.
On to `O=C(O)c1[nH]c(=O)[nH]c(=O)c1Br`, for which the growth inhibition in assay [1] is -4.3%; in assay [2], -22.9%; in assay [3], -9.75%; in assay [4], -40.5%; in assay [5], -15.7%; in assay [6], -17.6%.
On to `CC(Nc1ccc([N+](=O)[O-])cc1)S(=O)(=O)O` (configuration not stated), for which the growth inhibition in assay [1] was 7.4%; in assay [2] it was -0.2%; in assay [3], 13.4%; in assay [4] it was 16.6%; in assay [5] it was 12.4%; in assay [6], 18.4%.
On to `COc1c(NC(=O)c2ccc(C(=O)Nc3cccc([N+](=O)[O-])c3OC)cc2)cccc1[N+](=O)[O-]`, for which the growth inhibition in assay [1] was 22.3%; in assay [2], -6.1%; in assay [3] it was -9%; in assay [4], -20.6%; in assay [5], -2.2%; in assay [6], -1.3%.

The values are drawn from PubChem BioAssay (NCI).
